Laboratory results reported in PubChem BioAssay (EPA / NIEHS).
Results filed as inconclusive are left out. The source made the active and inactive calls. The calls were made as follows, unless noted: active = hit-call score of the fitted dose curve at least 0.9, where 1 is the maximum; inconclusive = response in the unintended direction; inactive = score below 0.9.

How the values were obtained:
[1] = Tanguay_ZF_120hpf_PIG_legacy: (Legacy) Oregon State University Tanguay Lab 120 Hour Post-fertilization zebrafish Assay for Pigmentation Malformation (AID 2283650)
Outline: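 Endpoint is incidence of abnormal pigmentation at 120 hpf in dechorionated 5D zebrafish exposed singly from 6 hpf at 28C, DMSO vehicle at 0.64%. Embryos dying by 24 or 120 hpf are excluded from scoring.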

[2] = Tanguay_ZF_120hpf_CIRC_legacy: (Legacy) Oregon State University Tanguay Lab 120 Hour Post-fertilization zebrafish Assay for Circulatory Malformation (AID 2283651)
Outline: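 Embryos are dechorionated at 4 hpf, plated one per well at 6 hpf, then held under static exposure at 28C until 120 hpf. Malformations are recorded as binary calls; mortality excludes other endpoints.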

[3] = Tanguay_ZF_120hpf_SWIM_legacy: (Legacy) Oregon State University Tanguay Lab 120 Hour Post-fertilization zebrafish Assay for Swim Bladder Malformation (AID 2283654);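 also: swim bladder malformation in each larva scored yes or no under brightfield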
Outline: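 Static waterborne exposure of single dechorionated Tropical 5D zebrafish embryos, 6–120 hpf, 28C, 0.64% DMSO final. Read-out: swim bladder malformation, present/absent, relative to DMSO negative control; trimethyltin chloride 5uM served as positive control.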

[4] = Tanguay_ZF_120hpf_NC_legacy: (Legacy) Oregon State University Tanguay Lab 120 Hour Post-fertilization zebrafish Assay for Notochord and Tail Malformation (AID 2283656)
Outline: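 Binary scoring of notochord distortion by brightfield microscopy; embryos dying were not scored. Wild-type Tropical 5D embryos, chorion removed, exposed singly and statically from 6 to 120 hpf, 28C, sealed, 0.64% DMSO.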

[5] = read-out: ABC Transporter (ABCB1), ABCB1 (gene 5243); assay: CLD_ABCB1_6hr: CellzDirect (CLD) Gene Expression Assay for ABC Transporter (ABCB1) at 6 hours (AID 2283659);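 also: hits raise ABCB1 transcript above the DMSO vehicle baseline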
Outline: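 ABCB1 transcript measured by quantitative nuclease protection assay, chemiluminescent read-out, 6 h after dosing human hepatocyte cultures (0.2% DMSO vehicle, daily redosing). Activity fitted as increase over DMSO baseline; cytotoxicity flagged by phase-contrast morphology.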

[6] = read-out: alkyl and aryl transferase (GSTA2), GSTA2 (gene 2939); assay: CLD_GSTA2_6hr: CellzDirect (CLD) Gene Expression Assay for alkyl and aryl transferase (GSTA2) at 6 hours (AID 2283666)
Outline: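 GSTA2 transcript induction at 6 h, quantified by nuclease protection (qNPA) with chemiluminescent detection, in human liver primary hepatocytes exposed to several compound concentrations with 0.2% DMSO as baseline; phase-contrast morphology annotated apparent cytotoxicity.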

[7] = read-out: organic anion transporter (SLCO1B1), SLCO1B1 (gene 10599); assay: CLD_SLCO1B1_6hr: CellzDirect (CLD) Gene Expression Assay for organic anion transporter (SLCO1B1) at 6 hours (AID 2283668);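 also: active means mRNA induction above DMSO baseline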
Outline: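 SLCO1B1 mRNA induction measured 6 h after dosing by quantitative nuclease protection with chemiluminescent read-out, in human primary hepatocyte cultures given chemicals at several concentrations (vehicle 0.2% DMSO). Increase over DMSO baseline fitted; morphology-based cytotoxicity annotated yes/no.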

[8] = read-out: xenobiotic metabolism (CYP1A1), CYP1A1 (gene 1543); assay: CLD_CYP1A1_6hr: CellzDirect (CLD) Gene Expression Assay for xenobiotic metabolism (CYP1A1) at 6 hours (AID 2283661);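 as to AC50: potency for transcript induction above DMSO vehicle baseline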
Outline: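 Read-out 6 h post-dose: qNPA chemiluminescent quantitation of transcript induction against 0.2% DMSO. Cells were cultured primary human hepatocytes from two separate donor preparations; phase-contrast morphology annotated apparent cytotoxicity.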

[9] = read-out: ABC Transporter (ABCB11), ABCB11 (gene 8647); assay: CLD_ABCB11_6hr: CellzDirect (CLD) Gene Expression Assay for ABC Transporter (ABCB11) at 6 hours (AID 2283675);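 also: hits raise ABCB11 mRNA level so AC50 marks induction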
Outline: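 Read-out was ABCB11 mRNA gain of signal by quantitative nuclease protection assay, relative to 0.2% DMSO vehicle, 6 h post-dose. Cells were primary human hepatocytes from two donors, treated across multiple concentrations; phase-contrast cytotoxicity noted yes/no.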

[10] = read-out: sulfotransferase (SULT2A), SULT2A1 (gene 6822); assay: CLD_SULT2A_6hr: CellzDirect (CLD) Gene Expression Assay for sulfotransferase (SULT2A) at 6 hours (AID 2283669);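 also: hits raise transcript level above the DMSO vehicle baseline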
Outline: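 Measured 6 h after dosing, SULT2A1 mRNA in human hepatocyte lysates was quantified by S1 nuclease protection with chemiluminescent detection. Increases fitted against 0.2% DMSO vehicle baseline; phase-contrast cytotoxicity recorded yes/no.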

[11] = Tanguay_ZF_120hpf_TRUN_legacy: (Legacy) Oregon State University Tanguay Lab 120 Hour Post-fertilization zebrafish Assay for Truncated Body (AID 2283655)
Outline: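 Single dechorionated zebrafish embryos received test chemical from 6 hpf in 0.64% DMSO, kept at 28C. At 120 hpf, brightfield inspection noted any truncated body.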

[12] = tested on: Thyroperoxidase (TPO), gene 54314; assay: CCTE_Simmons_AUR_rTPO: CCTE's Amplex UltraRed Assay for Thyroperoxidase (TPO) Inhibition, Simmons Lab (AID 2283662);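 also: potency for loss of signal meaning inhibition of peroxidase activity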
Outline: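 Rat thyroid microsomes (5 ug protein) were incubated with test compound (8 concentrations, 5 nM–87.5 uM final, 0.5% DMSO), 25 uM Amplex UltraRed and 300 uM H2O2 in 200 mM phosphate buffer for 30 min at 37C in the dark; fluorescence read at 544/590 nm.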

[13] = CCTE_Simmons_CellTiterGLO_HEK293T: Viability Assessment in CCTE's Assays for Thyroperoxidase (TPO) Inhibition, Simmons Lab (AID 2283665);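 as to AC50: cells exposed to compound for 24 h before readout; actives reduce ATP signal below DMSO vehicle meaning cytotoxicity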
Outline: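 Cells were seeded overnight, then exposed to an eight-point series up to 87.5 uM final for 24 hours. CellTiter-Glo reagent was added and luminescence read after 20 min, giving ATP-based viability versus DMSO.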

[14] = read-out: xenobiotic metabolism (CYP1A1), CYP1A1 (gene 1543); assay: CLD_CYP1A1_24hr: CellzDirect (CLD) Gene Expression Assay for xenobiotic metabolism (CYP1A1) at 24 hours (AID 2283673);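 also: CYP1A1 mRNA level by quantitative nuclease protection with chemiluminescence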
Outline: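 Transcript levels were read at 24 h by qNPA chemiluminescence in human liver primary cells. Cells got daily fresh dosing at multiple concentrations (vehicle 0.2% DMSO). Induction fitted upward against DMSO; phase-contrast cytotoxicity annotated.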

[15] = read-out: solute carrier (SLC10A1), SLC10A1 (gene 6554); assay: LTEA_HepaRG_SLC10A1: Life Technologies and Expression Analysis (LTEA) Assay for solute carrier (SLC10A1) using HepaRG (AID 2283657; active = hit-call score of the fitted dose curve at least 0.9, where 1 is the maximum; inactive = score below 0.9); conditions: mRNA level, 48 h; actives raise or lower the signal
Outline: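 Cryopreserved HepaRG cells are thawed, plated and cultured 48 h; medium is then switched to serum-free induction medium and chemicals added (8 points, max 100 uM, 0.5% DMSO). After 48 h, RNA is isolated and SLC10A1 quantified by qRT-PCR.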

[16] = read-out: matrix metalloproteinase-1 (MMP1), MMP1 (gene 4312); assay: LTEA_HepaRG_MMP1: Life Technologies and Expression Analysis (LTEA) Assay for matrix metalloproteinase-1 (MMP1) using HepaRG (AID 2283658; active = hit-call score of the fitted dose curve at least 0.9, where 1 is the maximum; inactive = score below 0.9); conditions: mRNA level, 48 h; actives raise or lower the signal
Outline: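 In this screen, human liver HepaRG cultures receive each chemical in duplicate for 48 h (top 100 uM, 0.5% DMSO). MMP1 expression is then quantified by TaqMan qRT-PCR with ACTB/GAPDH/POLR2A normalization.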

[17] = read-out: Cytochrome P450 (CYP24A1_1), CYP24A1 (gene 1591); assay: LTEA_HepaRG_CYP24A1_1: Life Technologies and Expression Analysis (LTEA) Assay for Cytochrome P450 (CYP24A1_1) using HepaRG (AID 2283671; active = hit-call score of the fitted dose curve at least 0.9, where 1 is the maximum; inactive = score below 0.9); conditions: mRNA level, 48 h; actives raise or lower the signal
Outline: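 Cultures of human HepaRG were treated in duplicate for 48 h (0.5% DMSO vehicle, highest dose 100 uM). CYP24A1 mRNA by qRT-PCR, normalized to ACTB, GAPDH, POLR2A.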

[18] = read-out: glucuronosyltransferase (UGT1A1), UGT1A1 (gene 54658); assay: CLD_UGT1A1_6hr: CellzDirect (CLD) Gene Expression Assay for glucuronosyltransferase (UGT1A1) at 6 hours (AID 2283672)
Outline: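 UGT1A1 mRNA induction, read by quantitative nuclease protection assay, 6 h after dosing primary human hepatocytes (two donors, 0.2% DMSO vehicle). Gain of signal fitted relative to vehicle.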

Measured: AC50

C#CCN1C(=O)COc2cc(F)c(N3C(=O)C4=C(CCCC4)C3=O)cc21
inactive: [1] | [2] | [3] | [4] | [5] | [6] | [7]

OCCOc1ccccc1
inactive: [1] | [2] | [3] | [5] | [8] | [6] | [9]

Cc1cc(C)nc(NC(=O)NS(=O)(=O)c2ccccc2C(=O)OC2COC2)n1
inactive: [8] | [10]

O=C(Nc1ccccc1)Nc1cnns1
inactive: [1] | [2] | [11] | [4] | [13] | [6] | [7] | [10] | [9]
active: [8] 1.87 µM | [12] 43.8 µM

COC(=O)c1ccccc1CS(=O)(=O)NC(=O)Nc1nc(OC)cc(OC)n1
inactive: [5] | [6] | [10] | [9]
active: [8] 20 µM

CC(C)OC(=O)Nc1cccc(Cl)c1
active: [8] 3.3 µM
inactive: [1] | [3] | [11] | [4] | [5] | [6] | [7]

CC1(c2ccc(Oc3ccccc3)cc2)OC(=O)N(Nc2ccccc2)C1=O (stereo not drawn)
inactive: [1] | [2] | [11] | [4] | [8] | [6] | [7] | [10] | [9]
active: [12] 2.45 µM | [13] 20.2 µM

O=S1OCC2C(CO1)C1(Cl)C(Cl)=C(Cl)C2(Cl)C1(Cl)Cl (stereo not drawn)
inactive: [1] | [2] | [3] | [11] | [5] | [7] | [10] | [9]

CCS(=O)(=O)c1cccnc1S(=O)(=O)NC(=O)Nc1nc(OC)cc(OC)n1
active: [14] 1.9 µM
inactive: [5] | [8] | [6] | [7] | [9]

CCC(C)Nc1c([N+](=O)[O-])cc(C(C)(C)C)cc1[N+](=O)[O-] (stereo not drawn)
inactive: [1] | [3] | [11] | [16] | [5] | [10] | [17] | [18] | [9]
active: [15] 72.9 µM | [8] 3.41 µM

O=[N+]([O-])/N=C1\NCCN1Cc1ccc(Cl)nc1
inactive: [1] | [2] | [11] | [4] | [5] | [8] | [6] | [7] | [10] | [9]

COP(=O)(OC)OC=C(Cl)Cl
active: [8] 1.9 µM | [12] 21 µM
inactive: [1] | [2] | [3] | [4] | [5] | [13] | [9]

CCc1ccc(C(=O)NN(C(=O)c2cc(C)cc(C)c2)C(C)(C)C)cc1
active: [8] 7.56 µM | [9] 20 µM
inactive: [1] | [3] | [11] | [4] | [5] | [6] | [7] | [10]

COC(=O)c1ccccc1S(=O)(=O)NC(=O)N(C)c1nc(C)nc(OC)n1
active: [8] 20 µM
inactive: [6] | [7] | [10] | [9]

COc1cc(OC)nc(NC(=O)NS(=O)(=O)c2cc(NC=O)ccc2C(=O)N(C)C)n1
inactive: [5] | [8] | [7] | [10] | [14]

COc1nn(CSP(=S)(OC)OC)c(=O)s1
inactive: [1] | [3] | [11] | [4] | [13] | [7]
active: [8] 1.25 µM | [12] 3.7 µM
